Structures are written as SMILES. Several values for one entry are separate records, joined by “and”; a condition that tells them apart may be missing. Equal values may be shown once. Results filed as inconclusive are left out. Where a call stands in place of a potency, no number is given. More than one record can exist for a structure, and the calls need not agree. Activity calls are given as the source filed them. Calls follow the shape of the full dose curve.
Potency is read from the fitted curve at half-maximal effect.

5-hydroxytryptamine receptor 2A (Homo sapiens), sequence (P28223 whole entry, looked up): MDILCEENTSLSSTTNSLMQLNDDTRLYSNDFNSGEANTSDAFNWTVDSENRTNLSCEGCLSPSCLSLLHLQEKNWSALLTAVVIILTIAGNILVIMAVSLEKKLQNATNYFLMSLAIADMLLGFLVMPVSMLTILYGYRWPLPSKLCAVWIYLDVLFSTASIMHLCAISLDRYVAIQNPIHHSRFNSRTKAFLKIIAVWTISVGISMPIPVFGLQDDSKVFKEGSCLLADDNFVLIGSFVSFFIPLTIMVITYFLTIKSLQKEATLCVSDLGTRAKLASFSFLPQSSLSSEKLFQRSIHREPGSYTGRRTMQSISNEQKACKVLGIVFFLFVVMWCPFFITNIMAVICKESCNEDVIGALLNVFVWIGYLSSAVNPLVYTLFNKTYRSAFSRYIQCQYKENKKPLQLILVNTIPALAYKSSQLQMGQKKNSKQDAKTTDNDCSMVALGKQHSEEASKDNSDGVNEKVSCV

This experiment addresses 5-hydroxytryptamine receptor 2A (Homo sapiens) (UniProt P28223). Kind of experiment: 5-hydroxytryptamine receptor 2A (HTR2A) small molecule agonists, cell-based qHTS assay (AID 1963587). Also: nearly all actives have a fitted effect of over 30% in size. As to conditions: HTR2A-CHO cells, calcium flux fluorescence, agonist mode; series mostly up to 76.8 µM. From the text:
National Center for Advancing Translational Sciences [NCATS]
Division of Preclinical Innovation [DPI]
U.S. Environmental Protection Agency [EPA]
National Institutes of Environmental Health Sciences [NIEHS]
National Toxicology Program [NTP]
U.S. Food and Drug Administration [FDA]
The HTR2A receptor is a subtype of the 5-HT2 receptor that belongs to the serotonin receptor family and is a G protein-coupled receptor (GPCR). The HTR2A-CHO cell line stably expressing human 5-hydroxytryptamine receptor 2A (HTR2A) can be used for screening agonists of interactions between 5-HT2 and its ligands. The HTR2A-CHO calcium flux assay is a homogeneous fluorescence-based assay for detecting the intracellular calcium level using FDSS kinetic plate reader system.
HTR2A-CHO cells were dispensed at 2000 cells/3uL/well in 1536-well black-clear bottom plates using a Multidrop Dispenser. After the assay plates were incubated at a 37 C/5% CO2 incubator for 18 h, 3 uL of Dye Loading Buffer was transferred to the assay plate by a Flying Reagent Dispenser. The assay plates were incubated at 37 C for 1h. For agonist mode, 23 nL of compounds dissolved in DMSO, positive controls or DMSO only was transferred to the assay plate by a pin tool. The fluorescence intensity in the plates was measured using FDSS 7000EX kinetic plate reader for 2 min at 1 sec intervals.
Turning to `CC1(C)C(C=C(Cl)Cl)C1C(=O)OC(C#N)c1cccc(Oc2ccccc2)c1` (stereo not given), the Potency entry is “inactive”.

Turning to `O=C(CCN1CC1)OCC(CO)(COC(=O)CCN1CC1)COC(=O)CCN1CC1`, the Potency entry is “inactive”.

Consider `CN(C)N=O`, for which the Potency result was “inactive”.

With `FC(F)(F)c1ccc(Cl)cc1`, the Potency result is “inactive”.

As for `C[C@H]1O[C@H](OC2[C@@H](O)[C@@H](O)C(O)[C@H](O)[C@H]2O)[C@@H](N)C[C@@H]1N=C(N)C(=O)O` (stereo not given in full), the Potency result was “inactive”.

In the case of `c1ccc2c(c1)-c1cccc3cccc-2c13`, the Potency entry is “inactive”.

In the case of `Nc1nc(N)nc(Cl)n1`, the Potency entry was “inactive”.

Regarding `O=S(=O)(O)O`, the Potency result was “inactive”.

As for `O=Cc1ccc(Cl)cc1Cl`, the Potency entry was “inactive”.

Take `ClC(Cl)c1ccccc1`: the Potency entry was “inactive”.

On to `O=Cc1cccc(Oc2ccccc2)c1`, for which the Potency entry is “inactive”.

In the case of `COC[C@H](C)N(C(=O)CCl)c1c(C)csc1C`, the Potency entry is “inactive”.

For the compound `O=P(O)(Oc1ccccc1)Oc1ccccc1`, the Potency result was “inactive”.

As to `CCOC(=O)Nc1cccc(OC(=O)Nc2ccccc2)c1`, the Potency result is “inactive”.

Turning to `CC(O)CCO` (stereo not given), the Potency result is “inactive”.

As to `Oc1ccc(Cl)cc1Cc1ccccc1`, the Potency was 44.2 µM (active) and inactive.

For the compound `O=[N+]([O-])/N=C1\NCCN1Cc1ccc(Cl)nc1`, the Potency entry is “inactive”.

Regarding `Cl`, the Potency result is “inactive”.

Regarding `ClCCOCCCl`, the Potency result is “inactive”.

Take `Cl[C@H]1OCCO[C@@H]1Cl`: the Potency result was “inactive”.

`CN(CCO)CCO`: the Potency entry was “inactive”.

`COP(=O)(CCC(=O)NCO)OC`: the Potency entry was “inactive”.

On to `O=[N+]([O-])c1ccc(CBr)cc1`, for which the Potency entry was “inactive”.

In the case of `CN(C)CCO`, the Potency entry is “inactive”.

In the case of `CCCCCCCCCCCCCl`, the Potency result is “inactive”.

Consider `OCCSSCCO`, for which the Potency entry is “inactive”.

For the compound `CC(c1ccc(O)cc1)c1ccc(O)cc1`, the Potency entry is “inactive”.

Consider `ClCOCCl`, for which the Potency entry was “inactive”.

In the case of `ClCC(Br)CBr` (stereo not given), the Potency entry was “inactive”.

Turning to `O=C(Cl)OCCOCCOC(=O)Cl`, the Potency entry was “inactive”.

In the case of `CCOC(=O)C1OC1(C)c1ccccc1` (stereo not given), the Potency result is “inactive”.

For the compound `O=c1nc(O)n(Cl)c(=O)n1Cl`, the Potency result is “inactive”.

`CCC1(c2ccccc2)CCC(=O)NC1=O` (stereo not given): the Potency result is “inactive”.

As for `CCC[CH2][Sn]([Cl])([CH2]CCC)[CH2]CCC`, the Potency is 11 µM (active) and 34.7 µM (active).

As for `C#CCOC(C(=O)OCCN(C)C)(c1ccccc1)c1ccccc1`, the Potency result is “inactive”.

Take `O=C=NC1CCCCC1`: the Potency result was “inactive”.

Take `O=[N+]([O-])c1cccc2ccccc12`: the Potency result is “inactive”.

Take `Brc1ccc(Oc2cc(Br)c(Br)cc2Br)c(Br)c1`: the Potency entry is “inactive”.

Consider `O=[N+]([O-])c1ccccc1O`, for which the Potency result is “inactive”.

For `CCCN(CCOc1c(Cl)cc(Cl)cc1Cl)C(=O)n1ccnc1`, the Potency result is “inactive”.

The values above are taken from PubChem BioAssay (Tox21).
